Results: the supplement of paper PMC6089552
About 300 (9.4%) of roughly 3,200 compounds showed activity. Many of the other results were omitted from the sample, so actives are more common in it than they were.

Tested on: A673/TR/shEF
Assay: cell viability (LOESS-normalised, relative to median of negative controls) (log2 ratio); higher = more viable cells (less compound effect), active = hit call of the paper (over 3 MAD below the median)
Details: treatment time: 72 h
Procedure, shortened: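 Viability of A673/TR/shEF Ewing sarcoma cells was determined by CellTiter-Glo luminescence. The cells, at 1,500 per well in 384-well plates, were grown with or without doxycycline from 24 h before compound addition to switch on EWS-FLI1 shRNA knockdown, then exposed for three days to library compounds at two or more concentrations or to DMSO controls. Signals were LOESS-corrected plate by plate, normalised to the negative-control median and log2-transformed.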

[1] = 0.25 µM, library screen: screen1, EWS-FLI1 expression: high (no doxycycline)
[2] = 0.25 µM, library screen: screen1, EWS-FLI1 expression: low (doxycycline-induced shRNA knockdown)
[3] = 2.5 µM, library screen: screen1, EWS-FLI1 expression: high (no doxycycline)
[4] = 2.5 µM, library screen: screen1, EWS-FLI1 expression: low (doxycycline-induced shRNA knockdown)
[5] = 0.103 µM, library screen: screen3, EWS-FLI1 expression: high (no doxycycline)
[6] = 0.103 µM, library screen: screen3, EWS-FLI1 expression: low (doxycycline-induced shRNA knockdown)
[7] = 0.308 µM, library screen: screen3, EWS-FLI1 expression: high (no doxycycline)
[8] = 0.308 µM, library screen: screen3, EWS-FLI1 expression: low (doxycycline-induced shRNA knockdown)
[9] = 0.926 µM, library screen: screen3, EWS-FLI1 expression: high (no doxycycline)
[10] = 0.926 µM, library screen: screen3, EWS-FLI1 expression: low (doxycycline-induced shRNA knockdown)
[11] = 2.8 µM, library screen: screen3, EWS-FLI1 expression: high (no doxycycline)
[12] = 2.8 µM, library screen: screen3, EWS-FLI1 expression: low (doxycycline-induced shRNA knockdown)
[13] = 8.3 µM, library screen: screen3, EWS-FLI1 expression: high (no doxycycline)
[14] = 8.3 µM, library screen: screen3, EWS-FLI1 expression: low (doxycycline-induced shRNA knockdown)
[15] = 25 µM, library screen: screen3, EWS-FLI1 expression: high (no doxycycline)
[16] = 25 µM, library screen: screen3, EWS-FLI1 expression: low (doxycycline-induced shRNA knockdown)

Measured: cell viability (log2)

NCC1COc2ccccc2O1 (centres undefined)
inactive: [1] 0.104 | [2] -0.0116 | [3] 0.0686 | [4] 0.0513

COc1cccc(C=CC(=O)O)c1C(C)C
inactive: [1] 0.0613 | [2] 0.0863 | [3] 0.0736 | [4] 0.0985

CCC(=O)OC1[C@@H]2CC3=C4CC(=O)O[C@@H](c5ccoc5)[C@]4(C)CCC3[C@@](C)(C2=O)[C@@H](CC(=O)OC)C1(C)C (some centres undefined)
inactive: [1] 0.0873 | [2] -0.00184 | [3] 0.0649 | [4] 0.122

NCCC(=O)N[C@@H](Cc1cnc[nH]1)C(=O)O
inactive: [1] 0.026 | [2] 0.0201 | [3] 0.0679 | [4] 0.084

O=C(O)C[C@H](O)C[C@H](O)/C=C/c1c(C2CC2)nc2ccccc2c1-c1ccc(F)cc1
inactive: [5] 0.0626 | [6] -0.0656 | [7] -0.114 | [8] -0.0155
active: [9] -0.533 | [10] -0.345 | [11] -1.53 | [12] -0.986 | [13] -2.09 | [14] -1.25 | [15] -3.51 | [16] -3.56

CC(C)c1c(C(=O)Nc2ccccc2)c(-c2ccccc2)c(-c2ccc(F)cc2)n1CC[C@@H](O)C[C@@H](O)CC(=O)O
inactive: [1] 0.091 | [2] 0.0242 | [3] 0.147 | [4] -0.0132

CC(C)n1c(/C=C/C(O)CC(O)CC(=O)O)c(-c2ccc(F)cc2)c2ccccc21 (centres undefined)
inactive: [5] 0.107 | [6] 0.0332 | [7] 0.201 | [8] 0.108 | [9] 0.169 | [10] 0.0801 | [11] 0.0218 | [12] -0.0661
active: [13] -0.668 | [14] -0.538 | [15] -2.7 | [16] -1.87

O=C1O[C@H]([C@@H](O)CO)C([O-])=C1[O-].[Ca+2]
inactive: [1] 0.0808 | [2] 0.0736 | [3] 0.131 | [4] 0.127

CC1=C(C(=O)Nc2ccccc2Cl)C(c2ccccc2Cl)NC(=S)N1 (centres undefined)
inactive: [1] 0.0969 | [2] 0.0233 | [3] 0.106 | [4] 0.0823

CCc1c(C)c(C#N)c2nc3ccccc3n2c1-n1ccnc1C
inactive: [1] 0.109 | [2] 0.0379 | [3] 0.104 | [4] 0.136

CC(=O)Oc1ccc2c(c1)CC[C@@H]1[C@@H]2CC[C@]2(C)[C@@H](O)CC[C@@H]12
inactive: [1] 0.103 | [2] -0.00729 | [3] 0.0771 | [4] 0.0723

COc1c(O)cc(O)c2c(=O)c(-c3ccc(O)cc3)coc12
inactive: [1] 0.0728 | [2] 0.0747 | [3] 0.145 | [4] 0.165

COc1c/c(=C2\C=c3ccccc3=N2)[nH]/c1=C\c1[nH]c(C)cc1C
inactive: [5] -0.00852 | [6] -0.0389
active: [7] -0.218 | [8] -0.107 | [9] -0.709 | [10] -0.236 | [11] -2.64 | [12] -1.14 | [13] -3.15 | [14] -1.55 | [15] -4.31 | [16] -2.5

COc1nc(N/N=C/c2ccccc2F)nc(N2CCCCC2)n1
inactive: [1] 0.0265 | [2] 0.00454 | [3] 0.104 | [4] -0.0151

NC(Cc1ccc(F)cc1)C(=O)O (centres undefined)
inactive: 0.025 µM, library screen: screen2, EWS-FLI1 expression: high (no doxycycline) 0.118 | 0.025 µM, library screen: screen2, EWS-FLI1 expression: low (doxycycline-induced shRNA knockdown) 0.0851 | [1] 0.119 | [2] 0.172 | 0.25 µM, library screen: screen2, EWS-FLI1 expression: high (no doxycycline) 0.158 | 0.25 µM, library screen: screen2, EWS-FLI1 expression: low (doxycycline-induced shRNA knockdown) 0.0689 | [3] 0.144 | [4] 0.0179 | 2.5 µM, library screen: screen2, EWS-FLI1 expression: high (no doxycycline) 0.2 | 2.5 µM, library screen: screen2, EWS-FLI1 expression: low (doxycycline-induced shRNA knockdown) 0.0773 | 25 µM, library screen: screen2, EWS-FLI1 expression: high (no doxycycline) 0.0209 | 25 µM, library screen: screen2, EWS-FLI1 expression: low (doxycycline-induced shRNA knockdown) 0.0999

CSCCC(NC=O)C(=O)NC(C)C(=O)O (centres undefined)
inactive: [1] 0.11 | [2] 0.0779 | [3] 0.177 | [4] 0.154

O=C1c2cccc(O)c2C(=O)c2c(O)cccc21
inactive: [1] 0.127 | [2] 0.109 | [3] 0.149 | [4] 0.271

O=C1c2ccc(O)c(O)c2C(=O)c2c(O)ccc(O)c21
inactive: [1] 0.0226 | [2] 0.0878 | [3] 0.117 | [4] -0.00838
